# The supplement of paper PMC8975748
# Where a name gives a salt, the structure may show the parent alone.
# Tested on: Saccharomyces cerevisiae BY4741 SeMeCo community
# Assay: z-score of prototroph abundance vs DMSO median; higher = larger share of this subpopulation than in DMSO controls
# Settings: 10 µM; 24 h; SM minimal medium; subpopulation (auxotrophy): Prototroph
# Description: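 Fluorescent four-plasmid SeMeCo (self-establishing metabolically cooperating S. cerevisiae BY4741 community; plasmids pH-mRuby2, pL-mWasabi, pU-eCFP, pM-TagRFP657) was grown 24 h in minimal SM medium with each Selleck FDA-approved drug at 10 µM in 384-well plates. Cells were fixed and imaged by high-content confocal microscopy. For each auxotrophic subpopulation (and the prototroph), a z-score gives the deviation from the DMSO vehicle-control population median.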
row,Structure (SMILES),z-score of prototroph abundance
1,CN(C)c1ccc(O)c2c1C[C@H]1C[C@H]3[C@H](N(C)C)C(=O)C(C(N)=O)=C(O)[C@@]3(O)C(=O)C1=C2O [Minocycline HCl],-0.28
2,OC[C@H]1O[C@H](OCC2O[C@@H](O)[C@H](O)[C@@H](O)[C@@H]2O)[C@H](O)[C@@H](O)[C@H]1O (stereo not given in full) [Melibiose],-0.13
3,Nc1c(Br)cc(Br)cc1CN[C@H]1CC[C@H](O)CC1 [Ambroxol HCl],1.21
4,CC[C@H](C)C(=O)O[C@H]1C[C@@H](C)C=C2C=C[C@H](C)[C@H](CC[C@@H]3C[C@@H](O)CC(=O)O3)[C@H]21 [Lovastatin],-1.34
5,Cc1ccc(O)c([C@H](CCN(C(C)C)C(C)C)c2ccccc2)c1 [Tolterodine tartrate],-0.65
6,C#C[C@]1(O)CC[C@H]2[C@@H]3CCC4=CCCC[C@@H]4[C@H]3C(=C)C[C@@]21CC [Desogestrel],0.47
7,COc1ccc2cc3[n+](cc2c1OC)CCc1cc2c(cc1-3)OCO2 [Berberine chloride],-0.22
8,COc1cc(/C=C/C(=O)N2CCN(CC(=O)N3CCCC3)CC2)cc(OC)c1OC [Cinepazide maleate],-0.19
9,COc1ccc2cc3[n+](cc2c1OC)CCc1cc2c(cc1-3)OCO2 [Berberine Sulfate],-0.5
10,NC(=N\CCCCCC/N=C(N)/N=C(\N)Nc1ccc(Cl)cc1)/N=C(\N)Nc1ccc(Cl)cc1 [Chlorhexidine diacetate],1.46
11,O=C1CN(/N=C/c2ccc([N+](=O)[O-])o2)C(=O)N1 [Nitrofurantoin],0.19
12,O=c1ccc2cc(O)c(O)cc2o1 [Esculetin],2.22
13,OCCN1CCN(CCCN2c3ccccc3Sc3ccc(Cl)cc32)CC1 [Perphenazine],-0.28
14,CC(=O)OC(C)C[N+](C)(C)C (stereo not given) [Methacholine chloride],-0.97
15,O=C(O)c1cn(C2CC2)c2cc(N3CCNCC3)c(F)cc2c1=O [Ciprofloxacin hydrochloride hydrate],-0.74
16,C[C@]12CC[C@@H]3c4ccc(O)cc4CC[C@H]3[C@@H]1C[C@@H](O)[C@@H]2O [Estriol],0.65
17,Cc1ccc(C(=O)C(C)CN2CCCCC2)cc1 (stereo not given) [Tolperisone HCl],1.01
18,CCCCCCCCCC(=O)NC1C(Oc2c3cc4cc2Oc2ccc(cc2Cl)C(OC2OC(CO)C(O)C(O)C2NC(C)=O)C2NC(=O)C(NC(=O)C4NC(=O)C4NC(=O)C(Cc5ccc(c(Cl)c5)O3)NC(=O)C(N)c3ccc(O)c(c3)Oc3cc(O)cc4c3)c3ccc(O)c(c3)-c3c(OC4OC(CO)C(O)C(O)C4O)cc(O)cc3C(C(=O)O)NC2=O)OC(CO)C(O)C1O (stereo not given) [Teicoplanin],-0.99
19,CCCCCOc1ccccc1/C(=C\SC)n1ccnc1 [Neticonazole Hydrochloride],-8.79
20,CCCCNc1ccc(C(=O)OCCN(C)C)cc1 [Tetracaine HCl],-0.78

row,Structure (SMILES),z-score of prototroph abundance
1,"OCc1ccc(Cl)cc1Cl [2,4-dichlorobenzyl alcohol]",-0.15
2,C(=C\c1ccccc1)/CN1CCN(C(c2ccccc2)c2ccccc2)CC1 [Cinnarizine],-1.14
3,CCN(CC)CCOC(=O)c1ccc(N)cc1 [Procaine HCl],0.84
4,Oc1c(Cl)cc(Cl)cc1Sc1cc(Cl)cc(Cl)c1O [Bithionol],-1.81
5,CC[C@H]1OC(=O)[C@H](C)[C@@H](O[C@H]2C[C@@](C)(OC)[C@@H](O)[C@H](C)O2)[C@H](C)[C@@H](O[C@@H]2O[C@H](C)C[C@H](N(C)C)[C@H]2O)[C@](C)(O)C[C@@H](C)C(=O)[C@H](C)[C@@H](O)[C@]1(C)O [Erythromycin],-0.5
6,CCCCCCCCN=c1ccn(CCCCCCCCCCn2ccc(=NCCCCCCCC)cc2)cc1 [Octenidine Dihydrochloride],-16.1
7,Cn1c(=O)c2c(ncn2CC2OCCO2)n(C)c1=O [Doxofylline],0.31
8,CCC(C)C1OC2(CCC1C)CC1CC(CC=C(C)C(OC3CC(OC)C(OC4CC(OC)C(O)C(C)O4)C(C)O3)C(C)C=CC=C3COC4C(O)C(C)=CC(C(=O)O1)C34O)O2 (stereo not given) [Ivermectin],-1.61
9,CN(C)CCc1c[nH]c2ccc(C[C@H]3COC(=O)N3)cc12 [Zolmitriptan],0.27
10,CO/N=C(\C(=O)N[C@@H]1C(=O)N2C(C(=O)O)=C(CSc3nc(=O)c(O)nn3C)CS[C@H]12)c1csc(N)n1 [Ceftriaxone Sodium Trihydrate],0.45
11,CC/C(=C(/CC)c1ccc(O)cc1)c1ccc(O)cc1 [Diethylstilbestrol],1.5
12,COc1ccc2cc(CCC(C)=O)ccc2c1 [Nabumetone],1
13,CO/N=C(\C(=O)N[C@@H]1C(=O)N2C(C(=O)OC(C)OC(C)=O)=C(COC(N)=O)CS[C@H]12)c1ccco1 (stereo not given in full) [Cefuroxime axetil],-0.04
14,CCOc1ccc2ccccc2c1C(=O)N[C@@H]1C(=O)N2[C@@H]1SC(C)(C)[C@@H]2C(=O)O [Nafcillin Sodium],0.32
15,COc1ccc(-c2nc3cc(C4=NNC(=O)CC4C)ccc3[nH]2)cc1 (stereo not given) [Pimobendan],-0.89
16,CCN1CCN(C(=O)N[C@@H](C(=O)N[C@@H]2C(=O)N3C(C(=O)O)=C(CSc4nnnn4C)CS[C@H]23)c2ccc(O)cc2)C(=O)C1=O [Cefoperazone],0.07
17,CCCc1cc(C(N)=S)ccn1 [Protionamide],0.19
18,CC(C)Cc1ccc(C(C)C(=O)O)cc1 (stereo not given) [Ibuprofen Lysine],3.98
19,C[C@H]1NCc2cc(-c3ccc4c(=O)c(C(=O)O)cn(C5CC5)c4c3OC(F)F)ccc21 [Garenoxacin],-0.68
20,COc1cccc(CCc2ccccc2OCC(CN(C)C)OC(=O)CCC(=O)O)c1 (stereo not given) [Sarpogrelate hydrochloride],0.79
